# Where “and” joins values, the source holds several entries; their conditions need not be identical. Equal entries are not always repeated. Out of some 70,000 compounds screened, about 470 (0.67%) were called active. Entries that show only a call come without a potency. Inconclusive results (about 18%) are left out. Only a selection was taken, and actives are over-represented in it overall. A number with no mark means an inactive call. The call rests on the fitted dose curve.
# Test: qHTS Assay for Anthrax Lethal Toxin Internalization; further: nearly all actives have a fitted effect of over 50% in size
# Settings: Cells, FRET ratio (460/530); series mostly up to 40 µM
# Potency means the concentration at half of the fitted maximal effect.
SMILES,"activity change, negative = inhibition",Potency
COc1ccc(NC(=O)C2CCCN(S(=O)(=O)c3cccc4cccnc34)C2)cc1 (stereo not drawn),–,3.16 µM (active)
COC(=O)[C@@H]1CC[C@H](C)[C@@H](c2ccc(C)cc2)N1C(=O)c1ccc(/C=N\OC[C@@H](O)COCc2ccco2)cc1,12.1% [at 8 µM],–
COc1ncc2nc(-c3ccc(Cl)cc3)c(=O)n(C)c2n1,inactive,–
Cc1cccc(NC(=O)COc2ccccc2C)n1,inactive,–
COC(=O)[C@@]1(Cc2ccc(F)cc2)[C@H]2c3cc(C(=O)N4CCCC4)n(C[C@H](O)CO)c3C[C@H]2CN1C(=O)c1ccccc1,inactive,–
CO[C@H]1COC(=O)CCC[C@@H](C)[C@H](OC)COC(=O)[C@@H](C)NC(=O)C/C=C\[C@@H]1C,-7.25% [at 8 µM],–
N#CCCn1c(=O)c(-c2cc(F)cc(F)c2)nc2cnc(Oc3ccccc3)nc21,inactive,–
Oc1cc2c(cc1O)CN(C(=S)NCCc1ccc(Cl)cc1)CCC2,–,15.8 µM (active)
COC(=O)C1(Cc2ccccc2)C=C2C(=C(C)C(=O)C2C)CN1 (stereo not drawn),inactive,–
CC(=O)OCC1OC(C#CCCCc2ccccc2)C=CC1OC(C)=O (stereo not drawn),-3.55% [at 8 µM],–
CCCn1c(C)nc2c(NCCCCN(CC)CC)nc(C)nc21,inactive,–
C=CCOC(=O)c1ccccc1C(=O)OCC=C,inactive,–
CS(=O)(=O)N1CCC2(CC1)CN(Cc1ccccc1)C2,inactive,–
CC(C)C[C@@H](CC(=O)N[C@@H](CCC(=O)O)CC(=O)O)NC(=O)[C@@H]1CCCC[C@H]1NC(=O)C[C@@H](NC(=O)C[C@H](CO)NC(=O)[C@@H]1CCCC[C@H]1N)C(C)C,inactive,–
Cn1c(C(=O)N2CCC(C(N)=O)CC2)cc2c(=O)n(C)c3ccccc3c21,inactive,–
Cn1c(C(=O)NCCN2CCc3ccccc3C2)cc2c(=O)[nH]c3ccccc3c21,inactive,–
COC(=O)[C@@]1(Cc2ccc(F)cc2)[C@@H]2[C@@H](CC(=O)[C@H]2CC(=O)C(=O)N2CCCC2)CN1C(=O)c1ccccc1,inactive,–
COc1ccccc1C(=O)C(O)c1ccccc1OC (stereo not drawn),inactive,–
COc1ccc(COC(=O)N/N=C2/C[C@@H](O)[C@@H](O)[C@@H]3[C@@H]4C(=O)N([C@@H](C)c5ccccc5)C(=O)[C@H]4CC[C@@H]23)cc1,-0.559% [at 8 µM],–
Cc1ccc2oc(=O)ccc2c1,inactive,–
Cc1ccnc(N2CCC(C(=O)NC3CCCCCC3)CC2)n1,inactive,–
COCCn1c(=O)c(-c2cccs2)nc2cncnc21,inactive,–
CN(Cc1ccco1)c1ncncc1-c1ccoc1,inactive,–
CC1(C)OC(C(O)(c2ccccc2)c2ccccc2)C(C(O)(c2ccccc2)c2ccccc2)O1 (stereo not drawn),-5.79% [at 8 µM],–
COC(=O)C(C(=O)OC)[C@@H]1CCCC(=O)C1,8.84% [at 8 µM],–

SMILES,"activity change, negative = inhibition",Potency
COc1cccc([C@H](O)Cn2cc(-c3ccc(CON=C(C)C)cc3)nn2)c1,-1.91% [at 8 µM],–
CCCN(C/C=C\I)[C@@H]1CCc2cccc(O)c2C1,inactive,–
CC(=O)OCC1OC(C#Cc2ccccc2Cl)C=CC1OC(C)=O (stereo not drawn),-7.54% [at 8 µM],–
Cc1nc2cnc(N3CCNCC3)nc2n(CCc2ccccc2)c1=O,inactive,–
CSc1ccc(-c2c(C#N)c(N)nc3c2c(C)nn3-c2ccccc2)cc1,–,1.26 µM (active)
COC(=O)[C@@]1(C)C=C[C@@H](Cc2ccccc2)N1C(C)=O,inactive,–
CC(C)[C@@H](CC(=O)N[C@@H]1CCNC[C@H]1C(=O)N[C@H](CC(=O)N[C@@H](CCC(=O)O)CC(=O)O)Cc1ccccc1)NC(=O)C[C@H](CO)NC(=O)[C@@H]1CNCC[C@H]1N,inactive,–
COC(=O)[C@@]1(Cc2ccccc2)[C@H]2c3cc(C(=O)N(C)C)n(CCSCCO)c3C[C@H]2CN1C(=O)c1ccccc1,inactive,–
Cc1ccccc1N1CCN(S(=O)(=O)C[C@@]23CC[C@H](C[C@H]2NC(=O)[C@@H](N)CCS(C)(=O)=O)C3(C)C)CC1,inactive,–
CCCCCCCCCCCC(=O)O,inactive,–
O=Cc1c(Cl)cccc1Cl,inactive,–
N#Cc1nc(COc2ccc(-c3ccccc3)cc2)oc1NCc1cccnc1,inactive,–
CS(=O)(=O)N1CCC2(CC1)CN(c1ccncc1)C2,inactive,–
CCOC(=O)[C@]1(C(/C=C/c2ccco2)NC(=O)OC)CCCC1=O (stereo partly drawn),-10.5% [at 8 µM],–
COC(=O)[C@H]1C[C@@H]1[C@H](NC(=O)Oc1ccc(F)cc1)c1ccccc1,inactive,–
COc1ccc2[nH]cc(CCNc3ncnc4ccc(-c5ccc(C(=O)N(C)C)cc5)cc34)c2c1,inactive,–
CC(C)C[C@@H](CC(=O)N[C@@H](CCC(=O)O)CC(=O)O)NC(=O)[C@@H]1CCCC[C@H]1NC(=O)C[C@@H](NC(=O)C[C@H](Cc1c[nH]c2ccccc12)NC(=O)[C@@H]1CCCC[C@H]1N)C(C)C,inactive,–
COC(=O)[C@@H]1CC[C@H](C)[C@@H](c2ccc(C)cc2)N1C(=O)c1ccc(/C=N\O[C@@H](C)c2cn([C@H](CO)Cc3ccccc3)nn2)cc1,5.23% [at 8 µM],–
CSc1nnc2c(n1)OC(c1cn(C)c3ccccc13)N(C(C)=O)c1ccccc1-2 (stereo not drawn),inactive,–
CN(CCCNC(=O)CN1C(=O)CC(C)(C)S(=O)(=O)c2ccccc21)C1CCCCC1,inactive,–
O=C(O)c1ccc(C(=O)O)c2c(C(=O)O)ccc(C(=O)O)c12,-1.24% [at 8 µM],–
COc1ccc2nccc(C(=O)O)c2c1,-6.5% [at 3.58 µM],–
C[N+](C)(C)CCCCCNCC12CC3CC(CC(C3)C1)C2,inactive,–
COc1cc([C@H]2c3cc4c(cc3[C@@H](O[C@@H]3O[C@H]5CO[C@@H](C)O[C@]5(O)C[C@H]3O)[C@@H]3COC(=O)[C@H]23)OCO4)cc(OC)c1O,inactive,–
CC(C)(C)NCC[C@@H](O)c1cc(C(F)(F)F)nc2c(C(F)(F)F)cccc12,-2.37% [at 8 µM],–

SMILES,"activity change, negative = inhibition",Potency
CC1CCCC(C)N1CCCNC(=O)c1cc2c(=O)n(C)c3ccccc3c2n1C (stereo not drawn),–,3.98 µM (active)
O=c1[nH]c(=O)n([C@H]2C[C@H](O)[C@H](CO)O2)cc1Br,inactive,–
N[C@@H](C(=O)O)c1ccc(P(=O)(O)O)cc1,inactive,–
N#Cc1nc(Cc2ccccc2)oc1NCCc1ccccc1,inactive,–
N#Cc1nc(-c2ccc(OCc3ccccc3)cc2)oc1NCCCN1CCOCC1,–,12.6 µM (active)
CSc1nc2ccc(S(=O)(=O)N3CCc4ccccc43)cc2s1,inactive,–
O=C1OCCC=C1[C@@H](O)CCc1ccccc1,-3.54% [at 1.6 µM],–
CC1CN(Cc2nc3c(c(=O)n(C)c(=O)n3C)n2Cc2cccc(Cl)c2)CC(C)O1 (stereo not drawn),inactive,–
CC(C)(C)[Si](OCC[C@@H]1C[C@@]1(C)[C@@H](NP(=O)(c1ccccc1)c1ccccc1)c1ccccc1)(c1ccccc1)c1ccccc1,inactive,–
OCCCNCc1ccccn1,9.72% [at 8 µM],–
S=c1c2[nH]cnc2ncn1CCSc1ncnc2nc[nH]c12,-7.68% [at 8 µM],–
NCCCNCCCCN(CCCN)/[N+]([O-])=N/O,inactive,–
COc1ccc(-c2oc3cc(OC)ccc3c2C(=O)c2ccc(C#N)cc2)cc1,inactive,–
O=C(CSC1=Nc2ccccc2C2=NC(c3ccccc3)C(=O)N12)NCC1CCCO1 (stereo not drawn),inactive,–
C=C1c2cc(CC)ccc2NC(=O)N1c1ccc(C)cc1,–,10 µM (active)
CO[C@@H]1COC(=O)C/C=C\[C@H](C)[C@@H](NS(=O)(=O)c2ccc(C)cc2)COC(=O)C/C=C\[C@@H]1C,-10% [at 8 µM] and -6.83% [at 8 µM],–
COc1ccccc1CNc1ccnc(-c2c(C)noc2C)n1,inactive,–
CC(=O)N1CCC2(CCCN(Cc3ccccc3)C2)CC1,inactive,–
CC[C@]1(C)CC(=O)NC1=O,inactive,–
CC(=O)/C(C)=N\O,inactive,–
CCS(=O)(=O)N(C)[C@@H]1c2cc(C#N)ccc2OC(C)(C)[C@H]1O,inactive,–
O=C1[C@H]2[C@H]3[C@H](O)[C@H](O)C/C(=N/OCc4ccccc4)[C@H]3CC[C@@H]2C(=O)N1Cc1ccccc1,0.866% [at 1.6 µM],–
CCOC(=O)c1sc(NC(=O)C(CC)Sc2nccn2C)nc1C (stereo not drawn),inactive,–

# Source: PubChem BioAssay AID912 (National Center for Advancing Translational Sciences (NCATS), 2007)
